Laboratory results published in ChEMBL document CHEMBL1157539, “Thousands of chemical starting points for antimalarial lead identification” (Nature, 2010).

Tests used:
Type in all cases: functional
Plasmodium falciparum [1] = assay: GSK_TCMDC: Inhibition of Plasmodium falciparum 3D7 in whole red blood cells, using parasite LDH activity as an index of growth. Test compounds present at 2uM
Plasmodium falciparum [2] = assay: GSK_TCMDC: Inhibition of Plasmodium falciparum Dd2 in whole red blood cells, using parasite LDH activity as an index of growth. Test compounds present at 2uM
HepG2 = assay: GSK_TCMDC: Percent inhibition of human HepG2 cell line. Test compounds present at 10uM.

Structure (SMILES) | Inhibition (Plasmodium falciparum [1]) [%] | Inhibition (Plasmodium falciparum [2]) [%] | Inhibition (HepG2) [%]
CCCC(=O)Nc1ccc(OCCCN(Cc2ccccc2F)c2ccc(C#N)c(C(F)(F)F)c2)cc1 | 89 | 93 | 7
Cc1ccccc1C1CCN(C2CCC(NC(=O)c3ccc4c(c3)-c3nocc3C(C)O4)CC2)CC1 (stereo not given) | 88 | 37 | 68
c1cc(Cc2ccc(Nc3c4ccccc4nc4ccccc34)cc2)cc(Nc2c3ccccc3nc3ccccc23)c1 | 100 | 100 | 91
CCN(CC)CCOc1ccc(C(O)(C#CC(O)(c2ccc(OCCN(CC)CC)cc2)c2ccc([N+](=O)[O-])cc2)c2ccc([N+](=O)[O-])cc2)cc1 (stereo not given) | 98 | 97 | 55
Cl.N=C(N)NCCCN(Cc1ccccc1)c1ccccc1 | 100 | 97 | 0
CCn1c(-c2nonc2N)nc2c(-c3cccc(NC(=O)Nc4cccc(C#N)c4)c3)ncc(OCCCN)c21.O=C(O)C(F)(F)F | 92 | 80 | 37
Cc1ccccc1C1CCN(C2CCC(NC(=O)/C=C/c3c(F)ccc(F)c3F)CC2)CC1 (stereo not given) | 82 | 33 | 37
Cc1cc(Br)cnc1CCCCNc1cc(=O)c2ccccc2[nH]1.Cl | 91 | 64 | 0
Cc1ccc(C)c(NC(=O)CC2C(=O)N(c3ccccc3)C(=S)N2Cc2ccco2)c1 (stereo not given) | 100 | 99 | 9
Cc1cc(NC(=O)Nc2ccc3nccc(N4CCN(C)CC4)c3c2)ccc1Br | 100 | 100 | 31
